The values that follow come from PubChem BioAssay.

Activity calls are given as the source filed them. Unless noted, the rule behind the calls is not given here.

Assay [1] concerns XIP peptide (Xip251-270) binding. The assay can be described thus: XIP fragment 251-270 binding compounds – biochemical, small-molecule microarray, fluorescence 635/667 nm, 0.1 µg/mL protein, primary screen (AID 1182). The following applies: fluorescent protein binding, 635 nm, higher = more signal, called active from +8 up or from −8 down.
Assay [2] deals with XIP peptide (Xip251-270). The assay can be described thus: compounds binding XIP fragment 251-270 – biochemical, small-molecule microarray, fluorescence 635/667 nm, 0.5 µg/mL protein, primary screen (AID 1183). The conditions noted are these: fluorescence 635 nm, higher = more signal.
The nature of assay [3]: blood-stage malaria parasite viability loss – strain 3D7, DAPI fluorescence, 100 nL, primary screen (AID 1184).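 Note: parasites grown inside human red blood cells in medium with human serum.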 The conditions noted are these: P. falciparum 3D7 growth, 3 d, higher = more signal.
Assay [4] addresses Homeobox protein Hox-A13 (Mus musculus) (UniProt Q62424). Nature of the assay: disruptors of Hoxa13 oligonucleotide interaction – biochemical, fluorescence polarization, labeled oligonucleotide, primary screen (AID 1185). The following applies: Hoxa13:DNA binding, 15 min, higher = more signal, called active from +8 up or from −8 down. In general terms: Fluorescence polarisation rises when a labelled molecule tumbles more slowly, as on binding a larger partner.

Assay [5] in a line: blockers of DNA damage checkpoint Chk1 activation – imaging, HeLa, hydroxyurea, phospho-Chk1 antibody, percent positive cells, primary screen (AID 1186). The conditions noted are these: hydroxyurea-induced phospho-Chk1 immunofluorescence imaging, higher = more signal.
The nature of assay [6]: blockers of DNA damage checkpoint Chk1 activation – imaging, HeLa, hydroxyurea, phospho-Chk1 nuclear intensity, primary screen (AID 1187). The following applies: hydroxyurea-induced phospho-Chk1 immunofluorescence imaging, higher = more signal.

Homeobox protein Hox-A13 (Mus musculus), sequence (Q62424 whole entry, looked up): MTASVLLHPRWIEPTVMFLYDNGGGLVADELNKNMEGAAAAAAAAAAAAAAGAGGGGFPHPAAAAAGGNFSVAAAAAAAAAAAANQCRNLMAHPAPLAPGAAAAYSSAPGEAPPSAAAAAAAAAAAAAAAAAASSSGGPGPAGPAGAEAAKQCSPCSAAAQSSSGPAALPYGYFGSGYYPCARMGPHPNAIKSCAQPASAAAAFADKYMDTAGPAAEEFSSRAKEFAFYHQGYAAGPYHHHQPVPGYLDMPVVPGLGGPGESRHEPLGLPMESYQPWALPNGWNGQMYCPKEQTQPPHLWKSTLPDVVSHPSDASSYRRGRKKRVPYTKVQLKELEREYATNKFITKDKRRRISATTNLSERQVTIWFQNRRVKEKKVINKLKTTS

Consider `CCCCCCCCCCC(O)C1C=CC2C(=O)N(Cc3ccccc3)C(=O)C2N1n1cnnc1` (stereo not drawn), for which the composite z-score is 0.109 (inactive) in assay [1] and 0.609 in assay [2]. Further, the z-score in assay [3] is -1.08; in assay [4] it was -2.2 (inactive); in assay [5] it was 0.577 (inactive); in assay [6] it was -0.034 (inactive).
Regarding `COc1cc(CO)ccc1OC(C)=O`, the composite z-score in assay [1] was -0.152 (inactive); in assay [2], 0.383. The z-score in assay [3] is 0.186; in assay [4], 0.472 (inactive); in assay [5], -0.111 (inactive); in assay [6], 0.0389 (inactive).
Turning to `COCCOC(=O)N1C(=O)[C@@]2(c3cc(C#CCNC(N)=O)ccc31)[C@H](c1ccc(O)cc1)N1[C@H](c3ccccc3)[C@H](c3ccccc3)OC(=O)[C@H]1[C@@H]2C(=O)Nc1nc2ccccc2s1`, the composite z-score was -0.236 (inactive) in assay [1] and -0.132 in assay [2]. For the same compound, the z-score was 0.0446 in assay [3], -0.523 (inactive) in assay [4], -0.373 (inactive) in assay [5] and -0.669 (inactive) in assay [6].
On to `O=C1C=CC(=O)[C@@H]2CC(COc3ccccc3)=C3[C@@H](CCc4ccccc4)OB(O)C[C@@H]3[C@H]12`, for which the results for the composite z-score in assay [1] and in assay [2] were -0.193 (inactive) and 0.433, respectively. In addition, the z-score in assay [3] is -1.73; in assay [4] it was -5.92 (inactive); in assay [5], -0.042 (inactive); in assay [6] it was 0.528 (inactive).
Take `C=CCC(OC(C)=O)[C@@H]1[C@@H](N(Cc2ccc(-c3cccc(C(F)(F)F)c3)o2)C(=O)c2ccc(C)cc2)c2cc(OCCCO)ccc2N1C(=O)c1ccc(-c2ccccc2)cc1` (stereo partly drawn): the composite z-score in assay [1] is 2.96 (inactive); in assay [2], 0.0783. The z-score is -2.5 in assay [3], -1.07 (inactive) in assay [4], -0.205 (inactive) in assay [5] and -0.266 (inactive) in assay [6].
Regarding `COCCOC(=O)N1C(=O)[C@@]2(c3cc(C#Cc4ccc(OC)cc4)ccc31)[C@H](C(=O)N1CCN(c3ncccn3)CC1)[C@H]1C(=O)O[C@H](c3ccccc3)[C@H](c3ccccc3)N1[C@@H]2c1ccc(O)cc1`, the values for the composite z-score in assay [1] and in assay [2] were 0.0853 (inactive) and 0.481, respectively. Further, the z-score was -1.38 in assay [3], 0.261 (inactive) in assay [4], -0.0134 (inactive) in assay [5] and -0.454 (inactive) in assay [6].
`Cc1cc(C)cc(N2C(=O)CS(=O)(=O)C2c2cccc([N+](=O)[O-])c2)c1` (stereo not drawn): the composite z-score in assay [1] is 2.64 (inactive); in assay [2], 0.0376. Moreover, the z-score in assay [3] is 0.494; in assay [4], -0.0181 (inactive); in assay [5], -0.0327 (inactive); in assay [6] it was 0.353 (inactive).
Consider `C=C(CCCC)C(=O)CC[C@H](OC(=O)c1cccnc1)c1cccc(OCCO)c1`, for which the figures for the composite z-score in assay [1] and in assay [2] were 0.179 (inactive) and 0.143, respectively. Also, the z-score in assay [3] was -3.03; in assay [4] it was -4.56 (inactive); in assay [5], -0.296 (inactive); in assay [6], -0.249 (inactive).
`COCCOC(=O)N1C(=O)[C@@]2(c3cc(C#CCC(C(=O)OC)C(=O)OC)ccc31)[C@H](c1ccccc1OCCO)N1[C@H](c3ccccc3)[C@H](c3ccccc3)OC(=O)[C@H]1[C@@H]2C(N)=O`: the composite z-score in assay [1] was 0.547 (inactive); in assay [2], 0.827. Besides, the z-score in assay [3] is -2.07; in assay [4], -1.36 (inactive); in assay [5], -0.192 (inactive); in assay [6] it was -0.0971 (inactive).
For `COC(=O)[C@@]1(Cc2ccc(OC)cc2)[C@H]2c3cc(C(=O)N4CCCC4)n(Cc4cc(F)cc5c4OCOC5)c3C[C@H]2CN1C(=O)c1ccccc1`, the composite z-score in assay [1] was 0.365 (inactive); in assay [2], 0.857. The z-score in assay [3] is -1.72; in assay [4], -6.08 (inactive); in assay [5] it was 0.127 (inactive); in assay [6], -0.271 (inactive).
In the case of `C=C[C@@H](COC(C)=O)N(Cc1ccccc1[N+](=O)[O-])S(=O)(=O)c1ccc(Br)cc1`, the composite z-score in assay [1] is 2.18 (inactive); in assay [2] it was 0.387. Moreover, the z-score in assay [3] was -0.43; in assay [4], -2.89 (inactive); in assay [5] it was -0.472 (inactive); in assay [6], -0.567 (inactive).
Regarding `COc1ccc(C#Cc2ccc3c(c2)[C@]2(C(=O)N3)[C@H](c3ccc(O)cc3)N3[C@H](c4ccccc4)[C@H](c4ccccc4)OC(=O)[C@H]3[C@@H]2C(=O)N2CCCCCCC2)cc1`, the composite z-score is 0.59 (inactive) in assay [1] and 0.644 in assay [2]. The z-score is -2.08 in assay [3], 3.13 (inactive) in assay [4], -0.184 (inactive) in assay [5] and -0.0916 (inactive) in assay [6].
Take `COC(=O)[C@@]1(Cc2ccc(F)cc2)[C@H]2c3cc(C(=O)N(C)C)n(CCc4ccccn4)c3C[C@H]2CN1C(=O)c1ccccc1`: the composite z-score in assay [1] is 0.258 (inactive); in assay [2], 0.234. In addition, the z-score in assay [3] was -1.21; in assay [4], -2.89 (inactive); in assay [5] it was -0.0308 (inactive); in assay [6] it was 0.288 (inactive).
